Source: paper PMC4336329 (PLoS ONE, 2015)
Screen size: about 310,000 compounds; about 2,200 (0.71%) showed an effect of 50% or more. The effect is printed as a negative number. Shown is part of a subset that was picked to be rich in strong results.

Target: human ether-à-go-go-related gene (hERG) potassium channel (human, UniProt Q12809)
Test: primary screen, population patch clamp on CHO cells stably expressing hERG; higher = less effect of the substance

human ether-à-go-go-related gene (hERG) potassium channel, sequence (Q12809 whole entry, looked up): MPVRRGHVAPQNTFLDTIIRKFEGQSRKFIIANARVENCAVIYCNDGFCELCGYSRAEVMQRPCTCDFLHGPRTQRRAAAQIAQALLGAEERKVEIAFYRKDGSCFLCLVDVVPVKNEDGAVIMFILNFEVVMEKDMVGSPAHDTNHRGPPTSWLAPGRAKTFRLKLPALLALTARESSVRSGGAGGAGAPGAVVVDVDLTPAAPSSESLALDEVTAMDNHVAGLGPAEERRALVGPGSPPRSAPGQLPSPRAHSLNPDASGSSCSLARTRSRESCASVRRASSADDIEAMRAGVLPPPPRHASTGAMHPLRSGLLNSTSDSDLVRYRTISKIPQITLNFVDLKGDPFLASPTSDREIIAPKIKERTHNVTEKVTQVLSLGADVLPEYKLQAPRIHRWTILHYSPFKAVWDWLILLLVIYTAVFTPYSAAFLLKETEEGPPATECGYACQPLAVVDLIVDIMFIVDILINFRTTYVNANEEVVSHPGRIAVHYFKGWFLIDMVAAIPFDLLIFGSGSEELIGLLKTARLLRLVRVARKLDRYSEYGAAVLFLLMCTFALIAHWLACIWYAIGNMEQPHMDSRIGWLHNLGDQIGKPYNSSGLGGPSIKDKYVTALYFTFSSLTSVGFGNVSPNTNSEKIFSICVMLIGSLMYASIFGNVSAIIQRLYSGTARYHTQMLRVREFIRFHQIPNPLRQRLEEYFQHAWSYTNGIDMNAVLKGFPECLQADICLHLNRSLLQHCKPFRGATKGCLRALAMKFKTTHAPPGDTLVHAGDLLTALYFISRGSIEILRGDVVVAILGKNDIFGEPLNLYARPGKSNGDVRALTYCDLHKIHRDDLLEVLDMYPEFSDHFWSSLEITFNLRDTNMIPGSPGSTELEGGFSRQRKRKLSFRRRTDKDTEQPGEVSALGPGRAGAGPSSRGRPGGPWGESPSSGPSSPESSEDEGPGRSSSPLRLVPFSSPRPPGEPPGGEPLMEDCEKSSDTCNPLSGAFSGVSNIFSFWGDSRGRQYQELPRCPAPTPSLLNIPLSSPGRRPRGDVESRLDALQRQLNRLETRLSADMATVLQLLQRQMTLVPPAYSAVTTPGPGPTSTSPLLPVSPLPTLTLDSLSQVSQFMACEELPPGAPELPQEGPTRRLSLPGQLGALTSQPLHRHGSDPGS

Row | Structure (SMILES) | hERG current change (%, negative = inhibition) at 1uM
1 | CC(C)Oc1cccc(C(=O)C2CCCN(Cc3cccn3-c3cccnc3)C2)c1 (stereo not drawn) | 12.4%
2 | CCCCN(Cc1ccccc1)C1CCN(Cc2ccccc2)CC1 | -14.5%
3 | Cc1nc2nc(SCC(=O)N3CCOCC3)nn2c(C)c1Cc1c(F)cccc1Cl | 3.11%
4 | CCn1c2ccc(C)cc2c2nnc(SCCN3CCOCC3)nc21 | 4.8%
5 | Cc1cc([N+](=O)[O-])nn1CC(=O)NNC(=S)Nc1ccc([N+](=O)[O-])cc1 | 11.8%
6 | CC(C)(C)Nc1nc(Cl)nc(N(C#N)CN2C(=O)c3ccccc3S2(=O)=O)n1 | 16.1%
7 | Cc1cccc(NC(=O)CCN2CCN(C/C=C/c3ccccc3)CC2)c1.Cl | -82.5%
8 | COc1ccc(C(c2sc3nc(C)nn3c2O)N2CCN(Cc3ccccc3)CC2)cc1OC (stereo not drawn) | 3.82%
9 | COCCN(C(=O)CSc1nc2ccccc2c(=O)n1CC(C)C)c1c(N)n(Cc2ccccc2)c(=O)[nH]c1=O | 11.8%
10 | COc1ccc(CN2CCC(n3nccc3NC(=O)C3CCCC3)CC2)c(OC)c1 | -70.6%
11 | COc1ccc(NC(=O)N2CCC(Cc3ccccc3)CC2)cc1 | 6.74%
12 | C[C@@H](CN1CCC(Cc2ccccc2)CC1)[C@@H](O)c1ccc(O)cc1.Cl | -60.5%
13 | OCC1(Cc2ccc(Cl)cc2)CCN(Cc2ccc(F)c(F)c2)CC1 | -4.29%
14 | COC(=O)c1cc2sccc2n1CC(=O)Nc1ccc(OC)c(OC)c1OC | 9.49%
15 | CCN(CC)S(=O)(=O)c1cc(NC(=O)C(C)N2CCc3ccccc32)ccc1C (stereo not drawn) | 9.99%
16 | O=C(COc1ccccc1)N1CCN(S(=O)(=O)c2cccs2)CC1 | -7.49%
17 | Brc1ccc2c(c1)OCCOCCOc1cc(Br)ccc1OCCOCCOCCO2 | -6.77%
18 | CCCCCn1cc(C(=O)C(=O)N2CCOCC2)c2ccccc21 | 7.53%
19 | O=C1CN(S(=O)(=O)c2cccc(C(=O)O)c2)c2ccccc2N1 | 11.3%
20 | COc1ccc(C(=O)CCN2CCN(c3ccc(OC)cc3)CC2)cc1 | -74.1%
21 | O=C(C1CCCCC1)N1CCN(c2ccnc3cc(Cl)ccc23)CC1 | -27.1%
22 | Cc1ccc(C(=O)NC2CCCN(c3ccc(C(F)(F)F)cn3)C2)cn1 (stereo not drawn) | 2.48%
23 | Cn1c(SCC(=O)NCC2CCCO2)ncc(C(=O)Nc2ccc(F)cc2)c1=O (stereo not drawn) | 5.38%

Row | Structure (SMILES) | hERG current change (%, negative = inhibition) at 1uM
24 | CCN1CCN(c2nc(Nc3ccc(OC)cc3)nc(N)c2[N+](=O)[O-])CC1 | 1.06%
25 | Br.N=c1n(CCN2CCOCC2)c2ccccc2n1CC(=O)c1ccc(Cl)c(Cl)c1 | -69.1%
26 | CCN1CCN(c2nc3c(c(=O)[nH]c(=O)n3C)n2Cc2ccccc2)CC1 | 1.8%
27 | O=C1N=C2SCCN2/C1=C\c1ccccc1Cl | 5.64%
28 | CCCn1c(N2CCN(CC(=O)Nc3ccc4c(c3)OCCO4)CC2)nc2ccccc21.Cl | -29.2%
29 | CC1(C)Oc2ccc3ccc(=O)oc3c2C(N2CCCCC2)C1O (stereo not drawn) | 0.376%
30 | CCc1ccc(N2C(=O)CC(N3CCN(Cc4ccc5c(c4)OCO5)CC3)C2=O)cc1 (stereo not drawn) | -1.13%
31 | COc1ccc(N2CCN(C(=O)CSc3ccccc3)CC2)cc1 | 12.7%
32 | Cc1cccc(-n2ncc3c(NC(C)C)ncnc32)c1 | 12.7%
33 | O=c1[nH]c2ccccc2n1C1CCN(CCCC(c2ccc(F)cc2)c2ccc(F)cc2)CC1 | -76.5%
34 | O=C(CSc1ccccc1)N1CCCC(N2CCN(c3ccccc3)CC2)C1 (stereo not drawn) | 2.18%
35 | CCOC(=O)N1CCN(C(=O)/C(=C/c2ccc(Br)cc2)NC(=O)c2ccc(OC)cc2)CC1 | -81.5%
36 | C/C(N)=C(/C#N)C(=O)CSc1nc2ccccc2[nH]1 | 5.05%
37 | COc1cccc(C(=O)NCCS(=O)(=O)N2CCC(C)CC2)c1 | 3.89%
38 | C[n+]1c2n(c3ccccc31)N=C(c1ccc(Cl)cc1)CS2.[Br-] | -51.9%
39 | Cc1ccc2nc3c(cc(C(=O)NC4CCCCC4)c(=N)n3C3CCCCC3)c(=O)n2c1 | -72.7%
40 | Cc1cc(C)cc(OCC(=O)Nc2ccc3c(c2)OCCO3)c1 | 15.5%
41 | CC1CCCC(C)N1C(=O)COC(=O)CCC1CCCC1 (stereo not drawn) | 9.29%
42 | CCC(=O)c1ccc(OCC(O)CN2CCCCC2)cc1.Cl (stereo not drawn) | 3.96%
43 | O=S(=O)(Nc1cccc(-c2ccc(N3CCCCCC3)nn2)c1)c1cccc(F)c1 | 14.3%
44 | CCCCCCCC[n+]1cccc2c3ccccc3ccc21.[I-] | -92%
45 | CCN(CC1CCCO1)C(=O)c1cc(COc2ccc(F)cc2F)on1 (stereo not drawn) | 2.73%
